Molecules are shown by their SMILES. Calls of active or inactive are those of the source. How the source made its calls: active means hit-call score of the fitted dose curve at least 0.9, where 1 is the maximum; inactive means score below 0.9.

By AC50 is commonly meant the midpoint of the concentration-response curve, whichever way the signal moves.

This experiment can be described thus: ATG_NFI_CIS: Attagene CIS-FACTORIAL HepG2 Assay for human Nuclear Factor I (NFI) (AID 2282989). The conditions noted are these: HepG2 cis-regulatory reporter, NFI response element transcription; actives raise or lower the signal. On the procedure:
ATG_CIS is a cell-based, multiplexed-readout assay that uses HepG2, a human liver cell line, with measurements taken at 24 hours after chemical dosing in a 24-well plate.ATG_NFI_CIS is one of 52 assay component(s) measured or calculated from the ATG_CIS assay. It is designed to make measurements of mRNA induction, a form of inducible reporter, as detected with fluorescence intensity signals by Reverse transcription polymerase chain reaction (RT-PCR) and Capillary electrophoresis technology.Data from the assay component ATG_NFI_CIS was analyzed into 1 assay endpoint. This assay endpoint, ATG_NFI_CIS, was analyzed with bidirectional fitting relative to DMSO as the negative control and baseline of activity. Using a type of inducible reporter, measures of mRNA for gain or loss-of-signal activity can be used to understand the reporter gene at the transcription factor-level as they relate to the gene NFIA. Furthermore, this assay endpoint can be referred to as a primary readout, because this assay has produced multiple assay endpoints where this one serves a reporter gene function. To generalize the intended target to other relatable targets, this assay endpoint is annotated to the dna binding intended target family, where the subfamily is nuclear factor I.
Human liver HepG2 cells are transiently transfected with multiple reporter transcription units (MRTUs) in 6-well plates using FuGene 6 reagent (Roche; 3 ml FuGene/1 mg DNA). The MRTU constructs are regulated by a cis-regulating element (promoter). […] A major difference between the CIS and TRANS system is that in CIS activities of endogenous TFs are measured, whereas the TRANS assay evaluates changes in activities of exogenous, chimeric NR-Gal4 proteins. […] At the end of 24 hour incubation, total RNA was isolated using TriZol reagent (Invitrogen). The isolated RNA is then reverse-transcribed using oligo(dT) primer and Mo-MLV reverse transcriptase (Invitrogen) with DNAse I (Ambion) treatment for 30 min. The one-tenth of the produced cDNA was amplified by PCR using Taq DNA polymerase (Invitrogen) and two reporter sequence-specific primers. The PCR products were fluorescently labeled by primer extension with 6-arboxyfluorescein (6-FAM) 5'-labeled reporter sequence-specific primer (2 min at 95 C, 20 s at 68 C and 10 min at 72 C) and these products were digested with 5U of HpaI (New England Biolabs) for 2h at 37 C. The fragments were purified using Qiaquick PCR columns (Qiagen), analyzed on an ABI 3130xL genetic analyzer (Applied Biosystems) with peak positions identified by using a set of X-rhodamine (ROX)-labeled MapMarker1000 molecular weight standards (BioVentures). The raw capillary electrophoresis data was processed using Attagraph software (Attagene).
Turning to `O=NN1CCCCCCC1`, the outcome was inactive.

As for `COCCl`, the result was inactive. Still for that read-out and setting: the result for `Cc1ccccc1OP(=O)(Oc1ccccc1C)Oc1ccccc1C` reads “inactive”; that for `N#Cc1ccccc1Cl`, “inactive”. Same read-out and setting: the result for `Nc1nc(=S)[nH][nH]1` reads “inactive”. Take `CC(C)CC(C)(c1ccc(O)cc1)c1ccc(O)cc1`: the AC50 was 16.9 µM (active).

For the compound `O=[N+]([O-])c1ccc(Nc2ccccc2)cc1`, the result was inactive. The same measure, in the same setting: the result for `C=C(C)[C@@H]1CC=C(C=O)CC1` reads “inactive”; that for `CCN(CC)C(=O)C(Cl)=C(C)OP(=O)(OC)OC`, “inactive”. Same read-out and setting: the result for `COC(F)(C(F)(F)C(F)(F)F)C(F)(C(F)(F)F)C(F)(F)F` (stereo not given) reads “inactive”; that for `Cc1c([N+](=O)[O-])c(C)c([N+](=O)[O-])c(C(C)(C)C)c1[N+](=O)[O-]`, “inactive”; that for `CCCCS(=O)(=O)Cl`, “inactive”. With `Cc1cc(Cl)ccc1OC(C)C(=O)O` (stereo not given), the call was inactive. On the same count and under the same terms, the entry for `COc1ccc(N)cc1` is “inactive”. On the same count and under the same terms, the result for `CCOC(=O)c1ccccc1S(=O)(=O)NC(=O)Nc1nc(Cl)cc(OC)n1` reads “inactive”; that for `ClCCCCl`, “inactive”; that for `Nc1c(Oc2ccccc2)cc(O)c2c1C(=O)c1ccccc1C2=O`, “inactive”. The same measure, in the same setting: the result for `O=C(CBr)c1ccc(O)cc1` reads “inactive”; that for `CCCCOC(=O)COC(=O)c1ccccc1C(=O)OCCCC`, “inactive”. For the compound `Nc1ccc(Br)cc1`, the result was inactive. Take `CN(C)c1ccc(N=O)cc1`: the result was inactive. On the same count and under the same terms, the entry for `BrCc1ccc(Br)cc1` is “inactive”; for `c1ccc2c(c1)Oc1ccccc1O2` it is “inactive”; for `CN(C)C(=S)S` it is “inactive”.

For the compound `Oc1c(Br)cc(Br)cc1Br`, the outcome was inactive.

In the case of `CCCCCCCCBr`, the compound was classed as inactive. Same read-out and setting: the result for `CCOC(=O)OC1=C(c2cc(C)ccc2C)C(=O)NC12CCC(OC)CC2` (stereo not given) reads “inactive”.

Regarding `O=C(O)COc1cc(Cl)c(Cl)cc1Cl`, the outcome was inactive. On to `CC(C)(C#N)N=NC(C)(C)C#N`, for which the call was inactive. In the case of `O=C1C[C@@H]2OCC=C3CN4CC[C@]56c7ccccc7N1[C@H]5[C@H]2[C@H]3C[C@H]46`, the compound was called inactive.

Regarding `CCCCCCCCCCCCc1cccc(S(=O)(=O)O)c1`, the compound was classed as inactive. As for `N#CCC#N`, the outcome was inactive.

For `NNCCO`, the call was inactive.

As for `CC(C)(C)c1cc([N+](=O)[O-])cc(C(C)(C)C)c1O`, the outcome was inactive. For the compound `ClCc1ccccc1Cl`, the compound was called inactive. Still for that read-out and setting: the entry for `CCOc1ccc(N)cc1` is “inactive”; for `Nc1ncn[nH]1` it is “inactive”. As to `C1CCC(C2CCCCC2)CC1`, the compound was called inactive. Still for that read-out and setting: the entry for `CC1CC(=O)O1` (stereo not given) is “inactive”.

With `Cc1cc(Cl)ccc1N`, the outcome was inactive.

(Values after PubChem BioAssay (EPA / NIEHS).)
